UGM FP inh – Mtb UDP-galactopyranose mutase inhibition; P9WIQ1; purified UGM, fluorescence polarization probe displacement; inhibition, % at 10 µM; 0.06% of 320,000 active; AID 504406; in the data active = inhibition above about 10%, passing the limit was not always enough
GDH-TPI inh – counter-screen for M. tuberculosis FBA inhibitors: GDH-TPI coupled enzymes; GDH-TPI coupled enzyme counterscreen, NADH absorbance; 1.2% of 360,000 active; inhibition, % at 4.8 µM; in the data active = inhibition above about 30%;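 note: 0% = DMSO wells and 100% = wells lacking the enzyme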
Rv3671c inh – inhibits the M. tuberculosis serine protease Rv3671c | inhibition, % at 5.96 µM | 0.048% of 320,000 active | P9WHR9; in the data active = inhibition above about 38%;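 note: extracellular domain of Rv3671c used as enzyme; 0% = enzyme with DMSO and 100% = no enzyme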
Target sequence (P9WHR9 whole entry, looked up, the tested form may be a part): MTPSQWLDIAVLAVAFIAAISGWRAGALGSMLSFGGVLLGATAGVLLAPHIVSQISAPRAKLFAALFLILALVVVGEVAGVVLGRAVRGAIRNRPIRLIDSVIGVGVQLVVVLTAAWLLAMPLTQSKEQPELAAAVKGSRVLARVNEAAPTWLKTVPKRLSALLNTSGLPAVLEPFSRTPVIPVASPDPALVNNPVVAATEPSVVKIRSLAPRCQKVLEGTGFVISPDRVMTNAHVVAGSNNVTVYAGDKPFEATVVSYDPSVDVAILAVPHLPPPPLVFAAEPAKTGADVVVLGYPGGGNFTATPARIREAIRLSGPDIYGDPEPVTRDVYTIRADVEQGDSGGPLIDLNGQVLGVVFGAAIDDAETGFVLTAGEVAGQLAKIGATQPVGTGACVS
Mtb FBA inh – inhibits M. tuberculosis FBA enzyme; P9WQA3; purified M. tuberculosis FBA, fluorescence read-out; inhibition, % at 1 µM; 2.3% of 360,000 active; AID 588726; in the data active = inhibition above about 27%;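 note: 0% = vehicle and 100% = reference inhibitor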
Active calls of the source: *; . = no result given; + = active, no number. Most compounds without a hit are left out; they make up all but 3.5% or so of the library.

SMILES	UGM FP inh	GDH-TPI inh	Rv3671c inh	Mtb FBA inh
O=C(NC1=NCCS1)c1ccc(-c2ccc(Cl)cc2)o1	1	55*	-6	136*
CC1CCCN(C(=O)CCc2nnc(-c3ccc4c(c3)OCO4)o2)C1 (centres undefined)	3	10	-1	0
O=C(Nc1ccc(N2CCOCC2)cc1)c1ccc(Cl)c(S(=O)(=O)N2CCCCC2)c1	1	12	1	0
COc1ccc(/C=N/Nc2nc(=O)[nH]nc2C)cc1OC	0	48*	7	3
COC(=O)c1ccc(S(=O)(=O)N2CCCCCC2)cc1	-1	47*	4	-5
Cc1noc(NS(=O)(=O)c2ccc(NC(=O)c3cnc4scc(C)n4c3=O)cc2)c1C	4	49*	3	-2
OCCN1CCN(c2nc(-c3ccccc3O)nc3ccccc23)CC1	1	28	-2	2
O=C(NN1C(=O)c2ccccc2NC1c1ccco1)c1ccccc1 (centres undefined)	0	10	8	7
COc1ccccc1NC(=O)C(=O)N/N=C(\C)CC(=O)Nc1ccccc1C(F)(F)F	-3	23	-11	0
CNc1ncnc2c1ncn2[C@H]1CN(Cc2cccs2)C[C@@H](CO)O1	.	-5	.	0
c1ccc(N=Nc2ccc(C3=NCCO3)cc2)cc1	.	36*	.	-1
CCCCNC(=O)N(O)C1N(/N=C/c2ccco2)C(=S)SC1(C)C (centres undefined)	-1	44*	1	-2
O=C(NC1CC1)c1cc(-c2ccco2)nc2ccccc12	.	12	.	63*
Cc1nnc(NC(=O)c2oc3c(ccc4ccccc43)c2C)s1	1	32*	-18	15
O=c1nc2n(Cc3ccccc3)c3ccccc3cc-2c(=O)[nH]1	3	.	0	.
COc1cc(/C=N/NC(=O)CSc2ccccn2)ccc1O	1	22	6	6
CCOC(=O)c1cnc2ccc(Cl)cc2c1NCCN(C)C	20*	12	5	4
COc1cccc(OCCn2c(C)c(/C=N/n3cnnc3)c3ccccc32)c1	3	34*	-14	0
Cc1ccsc1/C=N/NC(=O)c1nnn(-c2nonc2N)c1C(C)C	-1	34*	-3	2
Cn1cccc1CNCC(O)c1ccccc1 (centres undefined)	1	8	6	-1
COc1cc(/C=N/NC(=O)c2cc[n+]([O-])cc2)cc(OC)c1OC	2	39*	0	-3
N#Cc1nc(COc2ccccc2Cl)oc1NCc1ccco1	1	-2	4	-2
c1ccc(-c2nc3c(ccc4ccccc43)[nH]2)nc1	2	33*	24	16
O=C(O)c1ccc(N/N=C/c2cc3ccccc3nc2Cl)cc1	-1	37*	9	3
Nc1nc2nc(-c3ccc(Cl)cc3)cc(C(F)(F)F)n2n1	0	1	-3	+
SMILES	UGM FP inh	GDH-TPI inh	Rv3671c inh	Mtb FBA inh
CC(=O)c1ccc(N2CCN(C(=O)c3cccs3)C(C)C2)c(F)c1 (centres undefined)	5	21	-2	0
O=C(Nc1ccc(S(=O)(=O)N2CCOCC2)cc1)c1cc(S(=O)(=O)N2CCOCC2)ccc1Cl	2	2	-8	1
CCCCCOC(=O)Cc1c(O)c2ccccc2[nH]c1=O	6	-14	3	13
Cc1sc2ncnc(Sc3nnnn3-c3ccccc3)c2c1C	-2	9	-4	27*
O=C(Nc1ccc2nn(-c3ccc(F)cc3)nc2c1)c1cccnc1	-1	6	-4	0
O=C(OCC(=O)N1CCN(C(=O)COC(=O)c2ccccc2NCCO)CC1)c1ccccc1NCCO	.	8	.	162*
COc1ccc(CN2CCc3c([nH]c4ccccc34)C2)c(OC)c1C	2	29	-2	8
CCN(CC(=O)NCc1cccs1)C(=O)c1ccc(OC)c(OC)c1	3	9	5	3
COc1cccc2c1C(=O)c1c(O)c3c(c(O)c1C2=O)C[C@@](O)(C(=O)CO)C[C@@H]3O[C@H]1C[C@H](N)[C@@H](O)[C@H](C)O1	38*	20	37	1
COc1cc(/C=N/Nc2nc3ccccc3[nH]c2=O)ccc1O	-1	9	-7	0
O=C(OCC(=O)N1CCOCC1)c1ccc(O)cc1	1	14	-3	+
CC1/C(=C\c2ccc(Cl)cc2)C(=O)C2CC1C2(C)C (centres undefined)	-1	1	5	-1
COc1ccc(-c2cc(=O)oc3cc(OC(C)C(=O)O)ccc23)cc1 (centres undefined)	-2	7	-4	4

Bioassay records deposited in PubChem by several laboratories.
